High-throughput results deposited in PubChem BioAssay by The Scripps Research Institute Molecular Screening Center.
Most compounds without a hit are left out; they make up all but 0.81% or so of the library.
COUP-TFII inh: NR2F2 (human) inhibition, primary screen; P24468; HEK293T NGFI-A luciferase reporter, luminescence; inhibition, % at 8.6 µM; 370,000 compounds, 0.7% hits;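 active means inhibition above a per-plate cutoff, mean inhibition of test wells between control levels plus 3 SD, cut at about 38% in these data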;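 further: cells cotransfected with COUP-TFII expression vector driving the NGFI-A reporter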
SRC1 inh: inhibits human SRC1 coactivator. inhibition, % at 3.6 µM. Q15788. HEK293 GAL4-SRC1 luciferase reporter, luminescence. 360,000 compounds, 0.12% hits. AID 588354;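 active means inhibition above the campaign mean plus 3 SD, with each screening campaign given its own cutoff, cut at about 60% in these data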
NCOA3 inh: inhibitors of human steroid receptor coactivator 3 (SRC3). Q9Y6Q9. HEK293 GAL4-SRC3 luciferase reporter, luminescence. inhibition, % at 3.6 µM. 360,000 compounds, 0.17% hits. AID 588352;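 active means inhibition above a per-campaign cutoff, the mean of all compounds plus 3 SD, cut at about 60% in these data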;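 further: higher means less SRC3-driven luciferase light from the GAL4 reporter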
NR5A2 inv ag: NR5A2 inverse agonism in reporter assay; 360,000 compounds, 0.13% hits; HEK293T StAR-luciferase reporter, LRH-1 transfected, 24 h; O00482; AID 602396; inhibition, % at 3.6 µM;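 active means inhibition above the mean inhibition of all tested compounds plus 3 SD, cut at about 73% in these data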
Target sequence (O00482 whole entry, looked up): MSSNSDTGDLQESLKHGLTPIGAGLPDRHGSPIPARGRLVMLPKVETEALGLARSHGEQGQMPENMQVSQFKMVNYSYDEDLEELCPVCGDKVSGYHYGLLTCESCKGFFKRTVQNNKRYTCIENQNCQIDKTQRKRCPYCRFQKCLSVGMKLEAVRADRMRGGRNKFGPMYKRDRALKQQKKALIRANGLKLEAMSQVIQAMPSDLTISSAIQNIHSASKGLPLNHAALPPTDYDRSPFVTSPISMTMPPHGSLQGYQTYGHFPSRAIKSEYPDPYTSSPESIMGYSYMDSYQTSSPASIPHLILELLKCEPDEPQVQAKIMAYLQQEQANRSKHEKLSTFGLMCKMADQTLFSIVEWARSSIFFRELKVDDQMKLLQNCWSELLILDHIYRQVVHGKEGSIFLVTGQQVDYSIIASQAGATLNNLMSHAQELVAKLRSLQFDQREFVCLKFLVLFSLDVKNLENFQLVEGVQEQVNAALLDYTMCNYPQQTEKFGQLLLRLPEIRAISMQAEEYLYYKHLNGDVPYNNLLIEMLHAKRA
NCOA2 inhibitor: inhibits human steroid receptor coactivator 2 | Q15596 | HEK293 GAL4-SRC2 luciferase reporter, luminescence | inhibition, % at 9 µM | 370,000 compounds, 0.17% hits;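 active means inhibition above the mean inhibition of all tested compounds plus 3 SD, set per campaign, cut at about 52% in these data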
Gal4-VP16 ctr: inhibits VP16 reporter, flagging COUP-TFII antagonist hits. 2,500 compounds, 25% hits. inhibition, % at 8.5 µM. HEK293 Gal4-VP16 luciferase reporter, luminescence. shares compounds with COUP-TFII inh; in the data active means inhibition above about 13%
COUP-TFII conf: confirmation of human COUP-TFII (NR2F2) inhibitors | 2,500 compounds, 45% hits | HEK293 NGFI-A luciferase reporter, luminescence | inhibition, % at 8.5 µM | shares compounds with COUP-TFII inh;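 active means mean inhibition over three repeats above a set limit taken from the earlier primary screen, cut at about 38% in these data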
Each line names hits and unclear results; the compound was inactive in the other large screens (follow-up assays come after a bar, where shown).

C=CCn1c(C)cc(C(=O)COc2ccc(C)nc2[N+](=O)[O-])c1C	COUP-TFII inh 40, NCOA2 inhibitor 61 | Gal4-VP16 ctr inactive | COUP-TFII conf inactive
COCCn1c(C)cc(C(=O)CSc2ccc3ccccc3n2)c1C	none
COc1ccc(CN(C)C(=O)c2cccc(S(=O)(=O)N3CCN(c4ccccc4)CC3)c2)c(OC)c1OC	COUP-TFII inh 41 | Gal4-VP16 ctr inactive | COUP-TFII conf inactive
C1=C(CCNc2ncnc3c2[nH]c2ccccc23)CCCC1	COUP-TFII inh 67 | Gal4-VP16 ctr inactive | COUP-TFII conf 48
CCCCCCCCCn1ccc(=N)cc1	COUP-TFII inh 77, NCOA3 inh 68, NR5A2 inv ag 84 | Gal4-VP16 ctr 22 | COUP-TFII conf 82
CC1CCCN(c2ncnc3c2cnn3-c2ccc(Cl)cc2)C1 (centres undefined)	COUP-TFII inh 100.3, SRC1 inh 87.2, NCOA3 inh 88.3, NR5A2 inv ag 92.5, NCOA2 inhibitor 83.5 | Gal4-VP16 ctr 89.7 | COUP-TFII conf 105.1
c1ccc2[nH]c(CNc3nc(N4CCOCC4)nc4c3ncn4-c3ccsc3)nc2c1	COUP-TFII inh 52.3 (no result: SRC1 inh, NCOA3 inh, NR5A2 inv ag, NCOA2 inhibitor) | Gal4-VP16 ctr 20.4 | COUP-TFII conf 45.9
COc1ccc(CNC(=O)c2sc(=O)n(Cc3ccc(S(=O)(=O)N(C)C)cc3)c2C)cc1	COUP-TFII inh 44.6 | Gal4-VP16 ctr inactive | COUP-TFII conf inactive
C/C(=N\NC(=O)CCCNc1ccc(C)cc1)c1ccccn1	none
COc1ccc(NC(=O)/C(Cl)=C(/Cl)S(=O)(=O)Cc2ccccc2)cn1	COUP-TFII inh 65.8, NCOA2 inhibitor 69.3 | Gal4-VP16 ctr 38.7 | COUP-TFII conf 59.2
O=[N+]([O-])c1cccc2ccc(N3CCOCC3)nc12	none
O=C(COc1ccc2oc(-c3ccccc3)cc(=O)c2c1)NCc1ccco1	none (no result: COUP-TFII inh, NCOA2 inhibitor)
CC(C)(C)c1ccc(C(=O)c2c[nH]c(C(=O)NCc3ccco3)c2)cc1	none
Cc1cc(C(=O)COC(=O)c2ccccc2O)c(C)n1CC1CCCO1 (centres undefined)	COUP-TFII inh 96.6, SRC1 inh 89.9, NCOA3 inh 88.4, NR5A2 inv ag 91.2, NCOA2 inhibitor 89.3 | Gal4-VP16 ctr 89.4 | COUP-TFII conf 105.4
Cc1cc(C)c(C(=O)COC(=O)[C@H](C)Nc2ccc(C(F)(F)F)cc2[N+](=O)[O-])c(C)c1	none
Cc1ccc(OCCN2CCN(c3ncnc4sc(C)c(C)c34)CC2)cc1	COUP-TFII inh 73.4 | Gal4-VP16 ctr inactive | COUP-TFII conf 61.1
Cn1cc(S(=O)(=O)N2CCc3ccccc32)cc1C(=O)NC(C)(C)C	COUP-TFII inh 59.3 | Gal4-VP16 ctr inactive | COUP-TFII conf 45.2
COc1ccc(CNc2ncnc3c2[nH]c2ccccc23)cc1	COUP-TFII inh 45 | Gal4-VP16 ctr inactive | COUP-TFII conf inactive
COc1cc(NC(=O)COc2cc(O)c3c(c2)OC(C)(C)CC3=O)cc(OC)c1OC	COUP-TFII inh 81 | Gal4-VP16 ctr inactive | COUP-TFII conf 81
CCC(C)Oc1ccc(C(=O)Nc2ccc(CN3CCOCC3)cc2)cc1 (centres undefined)	COUP-TFII inh 40 | Gal4-VP16 ctr inactive | COUP-TFII conf inactive
COC(=O)C1CCN(C(=O)c2cc(-c3ccc(Cl)s3)nc3ccccc23)CC1	COUP-TFII inh 38 | Gal4-VP16 ctr inactive | COUP-TFII conf inactive
Cc1cc(C(=O)COC(=O)c2cccc(NS(C)(=O)=O)c2)c(C)n1CC1CCCO1 (centres undefined)	COUP-TFII inh 71.9 | Gal4-VP16 ctr inactive | COUP-TFII conf 57.0
COc1ccc(CCNC(=O)c2ccc(CNS(=O)(=O)c3ccc(C(C)(C)C)cc3)cc2)cc1OC	none
COc1ccc(CCNC(=O)c2nc3ncccn3n2)cc1OC	none
O=C1CSc2ccc(C(=O)Nc3cccc(S(=O)(=O)Nc4ccc(Br)cc4)c3)cc2N1	COUP-TFII inh 74.5 | Gal4-VP16 ctr inactive | COUP-TFII conf inactive
Cc1ccc(-c2noc(CSc3nnc(-c4ccncc4)n3-c3ccc(C)cc3)n2)cc1	none
CC(C)C(=O)Nc1cccc(C(=O)Nc2ccc(S(=O)(=O)N3CCOCC3)cc2)c1	none
CCOC(=O)c1cc2sccc2n1CC(=O)OC(C)C	none
COc1cc(OC)c(C2C(C(=O)O)c3ccccc3C(=O)N2C)cc1OC (centres undefined)	none
CN(Cc1ccccc1)c1ncnc2sccc12	none
COc1ccc(CC2C(=O)NC(C)C(=O)N(C)C3Cc4ccc(cc4)Oc4cc(ccc4O)CC(C(=O)NC(C)C(=O)NC(C)C(=O)N2C)N(C)C3=O)cc1 (centres undefined)	COUP-TFII inh 87.8, SRC1 inh 93.5, NCOA3 inh 93.8, NR5A2 inv ag 97.8, NCOA2 inhibitor 76.1 | Gal4-VP16 ctr 19.5 | COUP-TFII conf 81.8
CC(C)[C@H](NC(=O)OC(C)(C)C)c1cc(C(=O)NC2CC2)c(N)s1	none (no result: SRC1 inh, NCOA3 inh)
Fc1ccc(N=C2NN=C(c3cc(F)ccc3F)CS2)cc1	none
O=C(O)CCCCCN1C(=O)CSC1=S	COUP-TFII inh 45.5, NCOA2 inhibitor 80.5 | Gal4-VP16 ctr inactive | COUP-TFII conf inactive
Cc1ccc(NC(=O)c2ccc(Nc3c([N+](=O)[O-])cc([N+](=O)[O-])cc3[N+](=O)[O-])cc2)cc1	COUP-TFII inh 70 | Gal4-VP16 ctr inactive | COUP-TFII conf 47
O=C(Nc1ccc(N2CCN(C(=O)c3ccco3)CC2)c(Cl)c1)c1cc2ccccc2o1	COUP-TFII inh 63 | Gal4-VP16 ctr inactive | COUP-TFII conf 51
Cc1ccc(CS(=O)Cc2ccc(C(=O)NC3CCCC(C)C3C)o2)cc1 (centres undefined)	none
FC(F)(F)c1cc(C(F)(F)F)c2ccc(N3CCN(c4ccc(Cl)cc4)CC3)nc2n1	none
O=C(c1ccco1)N1CCN=C1SCc1ccc(F)cc1	COUP-TFII inh 57.6 | Gal4-VP16 ctr inactive | COUP-TFII conf inactive
C/C(=N/NC(=O)c1ccco1)c1ccc(NC(=O)c2ccc(Br)o2)cc1	none
Cc1nnc(NC(=O)CCn2cnc3ccccc3c2=O)s1	none
CC(=O)C1(O)CCC2C3CCC4CC(=O)CCC4(C)C3C(=O)CC21C (centres undefined)	none
COc1ccccc1N(C)S(=O)(=O)c1ccc(C(=O)Nc2nc(C)cs2)cc1	COUP-TFII inh 40 | Gal4-VP16 ctr inactive | COUP-TFII conf inactive
O=[N+]([O-])c1ccc(Sc2ccccn2)nc1	none
O=C(Nc1nc2ccccc2[nH]1)c1ccc(F)cc1	none
Cc1cc(C(=O)CN2C(=O)c3ccccc3S2(=O)=O)c(C)n1-c1ccccc1	none
COc1cc2[nH]c(=S)nc(NCCCOC(C)C)c2cc1OC	none
O=C(NCCc1ccccc1)c1ccc(Cl)c(S(=O)(=O)N2CCCC2)c1	none (no result: COUP-TFII inh, NCOA2 inhibitor)
CCCCn1c(CN(C)Cc2ccccc2)nc2c1c(=O)n(C)c(=O)n2C	COUP-TFII inh 40.3 | Gal4-VP16 ctr inactive | COUP-TFII conf inactive
Cc1cc(/C=C2\Sc3ccccc3N2C)cc(C)[n+]1CC1CCCO1 (centres undefined)	COUP-TFII inh 49 | Gal4-VP16 ctr inactive | COUP-TFII conf 62
COc1ccc(NC(=O)CN(C)C(=O)c2cccc(S(=O)(=O)N3CCN(Cc4ccccc4)CC3)c2)cc1	none (no result: COUP-TFII inh, NCOA2 inhibitor)
